# In the supplement of paper PMC4022240:
# ± gives the standard deviation.
# B1: H3 1-13 A Rme2a T K Q T A R Kac S T G G (peptide)
# chain: ARTKQTARKSTGG
# B2: H3 1-13 A Rme T K Q Tph A R K S T G G (peptide)
# chain: ARTKQTARKSTGG
# B3: H3 1-13 A Rme T K Q T A R Kme2 S T G G (peptide)
# chain: ARTKQTARKSTGG
# B4: H3 1-13 A Rme2a T K Q T A R Kme3 S T G G (peptide)
# chain: ARTKQTARKSTGG
# B5: H3 1-13 A Rme2s T Kme2 Q T A R K S T G (peptide)
# chain: ARTKQTARKSTG
# B6: H3 1-13 A Rme T K Q T A R Kme3 S T G G (peptide)
# chain: ARTKQTARKSTGG
# B7: H3 1-13 A Rme2a T Kme2 Q T A R K S T G G (peptide)
# chain: ARTKQTARKSTGG
# B8: H3 1-13 A Rme2a T K Q T A R Kme2 S T G G (peptide)
# chain: ARTKQTARKSTGG
# B9: H3 1-13 A Rme2s T Kac Q T A R K S T G G (peptide)
# chain: ARTKQTARKSTGG
# B10: H3 1-13 A Rme2s T Kme Q T A R K S T G G (peptide)
# chain: ARTKQTARKSTGG
# Legend:
# Assay in all cases: peptide microarray binding signal (635 nm), min-max normalized on array (fraction of array maximum); higher = stronger binding
# Settings in all cases: peptide region: H3 1-13
# [1] = molecular target: T1, HaloTag-ATRX ADD domain (163-292)
# T1 chain: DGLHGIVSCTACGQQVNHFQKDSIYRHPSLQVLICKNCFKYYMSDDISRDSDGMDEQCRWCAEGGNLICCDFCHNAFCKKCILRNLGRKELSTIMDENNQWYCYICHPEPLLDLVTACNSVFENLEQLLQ
# Protocol: (§1)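 Histone 13-mer peptides were synthesized as cellulose conjugates with a C-terminal 20-atom PEG linker and printed in triplicate on nitrocellulose. The sequence given is the unmodified backbone; PTMs (Kme1/2/3, Kac, Sph/Tph, Rme/Rme2a/Rme2s, Rcit) are listed in the label and the 'peptide modifications' condition. Slides were probed at 4 °C for 1 h with biotin-labelled (HQ)5-HaloTag reader fusions (ATRX-ADD, ING2-PHD) then streptavidin-Alexa647, or with rabbit histone antibodies then anti-rabbit Alexa647. The mean 635 nm signal of the triplicate spots was scaled 0-1 between the lowest and highest values on each array.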
# [2] = molecular target: HaloTag-ING2 PHD (mouse Ing2 200-280)
# Protocol: as §1
# [3] = molecular target: anti-H3K4me3 antibody ab8580
# Protocol: as §1
# [4] = molecular target: anti-H3K9me3 antibody ab8898
# Protocol: as §1
# [5] = peptide modifications: H3R2me2a H3K9ac, binder concentration: 1:2,000 dilution
# [6] = peptide modifications: H3R2me2a H3K9ac, binder concentration: 1:10,000 dilution
# [7] = peptide modifications: H3R2me1 H3T6ph, binder concentration: 1:2,000 dilution
# [8] = peptide modifications: H3R2me1 H3T6ph, binder concentration: 1:10,000 dilution
# [9] = peptide modifications: H3R2me1 H3K9me2, binder concentration: 1:2,000 dilution
# [10] = peptide modifications: H3R2me1 H3K9me2, binder concentration: 1:10,000 dilution
# [11] = peptide modifications: H3R2me2a H3K9me3, binder concentration: 1:2,000 dilution
# [12] = peptide modifications: H3R2me2a H3K9me3, binder concentration: 1:10,000 dilution
# [13] = peptide modifications: H3R2me2s H3K4me2, binder concentration: 1:2,000 dilution
# [14] = peptide modifications: H3R2me2s H3K4me2, binder concentration: 1:10,000 dilution
# [15] = peptide modifications: H3R2me1 H3K9me3, binder concentration: 1:2,000 dilution
# [16] = peptide modifications: H3R2me1 H3K9me3, binder concentration: 1:10,000 dilution
# [17] = peptide modifications: H3R2me2a H3K4me2, binder concentration: 1:2,000 dilution
# [18] = peptide modifications: H3R2me2a H3K4me2, binder concentration: 1:10,000 dilution
# [19] = peptide modifications: H3R2me2a H3K9me2, binder concentration: 1:2,000 dilution
# [20] = peptide modifications: H3R2me2a H3K9me2, binder concentration: 1:10,000 dilution
# [21] = peptide modifications: H3R2me2s H3K4ac, binder concentration: 1:2,000 dilution
# [22] = peptide modifications: H3R2me2s H3K4ac, binder concentration: 1:10,000 dilution
# [23] = peptide modifications: H3R2me2s H3K4me1, binder concentration: 1:2,000 dilution
# [24] = peptide modifications: H3R2me2s H3K4me1, binder concentration: 1:10,000 dilution
binder,measurement,setting,value
B1,peptide microarray binding signal,"[1]; peptide modifications: H3R2me2a H3K9ac, binder concentration: 50 nM",0.132 ± 0.1
same,peptide microarray binding signal,"[1]; peptide modifications: H3R2me2a H3K9ac, binder concentration: 500 nM",0.0324 ± 0.01
same,peptide microarray binding signal,"[2]; peptide modifications: H3R2me2a H3K9ac, binder concentration: 10 nM",0.0189 ± 0.0011
same,peptide microarray binding signal,"[2]; peptide modifications: H3R2me2a H3K9ac, binder concentration: 100 nM",0.0301 ± 0.0026
same,peptide microarray binding signal,[3]; [5],0.00698 ± 0.00018
same,peptide microarray binding signal,[3]; [6],0.00799 ± 0.0008
same,peptide microarray binding signal,[4]; [5],0.00634 ± 0.0012
same,peptide microarray binding signal,[4]; [6],0.0094 ± 0.0049
B2,peptide microarray binding signal,"[1]; peptide modifications: H3R2me1 H3T6ph, binder concentration: 50 nM",0.00589 ± 0.00086
same,peptide microarray binding signal,"[1]; peptide modifications: H3R2me1 H3T6ph, binder concentration: 500 nM",0.00971 ± 0.00097
same,peptide microarray binding signal,"[2]; peptide modifications: H3R2me1 H3T6ph, binder concentration: 10 nM",0.00269 ± 4e-05
same,peptide microarray binding signal,"[2]; peptide modifications: H3R2me1 H3T6ph, binder concentration: 100 nM",0.0186 ± 0.0023
same,peptide microarray binding signal,[3]; [7],0.000774 ± 4.3e-05
same,peptide microarray binding signal,[3]; [8],0.000799 ± 2.2e-05
same,peptide microarray binding signal,[4]; [7],0.0018 ± 6.1e-05
same,peptide microarray binding signal,[4]; [8],0.000634 ± 1.2e-05
B3,peptide microarray binding signal,"[1]; peptide modifications: H3R2me1 H3K9me2, binder concentration: 50 nM",0.151 ± 0.01
same,peptide microarray binding signal,"[1]; peptide modifications: H3R2me1 H3K9me2, binder concentration: 500 nM",0.167 ± 0.011
same,peptide microarray binding signal,"[2]; peptide modifications: H3R2me1 H3K9me2, binder concentration: 10 nM",0.047 ± 0.0094
same,peptide microarray binding signal,"[2]; peptide modifications: H3R2me1 H3K9me2, binder concentration: 100 nM",0.0747 ± 0.029
same,peptide microarray binding signal,[3]; [9],0.00563 ± 0.00089
same,peptide microarray binding signal,[3]; [10],0.00873 ± 0.0023
same,peptide microarray binding signal,[4]; [9],0.022 ± 0.012
same,peptide microarray binding signal,[4]; [10],0.0186 ± 0.014
B4,peptide microarray binding signal,"[1]; peptide modifications: H3R2me2a H3K9me3, binder concentration: 50 nM",0.553 ± 0.21
same,peptide microarray binding signal,"[1]; peptide modifications: H3R2me2a H3K9me3, binder concentration: 500 nM",0.325 ± 0.0057
same,peptide microarray binding signal,"[2]; peptide modifications: H3R2me2a H3K9me3, binder concentration: 10 nM",0.0188 ± 0.00063
same,peptide microarray binding signal,"[2]; peptide modifications: H3R2me2a H3K9me3, binder concentration: 100 nM",0.0327 ± 0.0029
same,peptide microarray binding signal,[3]; [11],0.0294 ± 0.003
same,peptide microarray binding signal,[3]; [12],0.0254 ± 0.0048
same,peptide microarray binding signal,[4]; [11],0.328 ± 0.013
same,peptide microarray binding signal,[4]; [12],0.254 ± 0.069
B5,peptide microarray binding signal,"[1]; peptide modifications: H3R2me2s H3K4me2, binder concentration: 50 nM",0.00476 ± 0.00032
same,peptide microarray binding signal,"[1]; peptide modifications: H3R2me2s H3K4me2, binder concentration: 500 nM",0.00814 ± 0.00041
same,peptide microarray binding signal,"[2]; peptide modifications: H3R2me2s H3K4me2, binder concentration: 10 nM",0.00967 ± 0.00038
same,peptide microarray binding signal,"[2]; peptide modifications: H3R2me2s H3K4me2, binder concentration: 100 nM",0.0142 ± 0.0012
same,peptide microarray binding signal,[3]; [13],0.0186 ± 0.0024
same,peptide microarray binding signal,[3]; [14],0.01061 ± 5.4e-05
same,peptide microarray binding signal,[4]; [13],0.00287 ± 0.00041
same,peptide microarray binding signal,[4]; [14],0.00225 ± 0.00017
B6,peptide microarray binding signal,"[1]; peptide modifications: H3R2me1 H3K9me3, binder concentration: 50 nM",1 ± 0.14
same,peptide microarray binding signal,"[1]; peptide modifications: H3R2me1 H3K9me3, binder concentration: 500 nM",1 ± 0.23
same,peptide microarray binding signal,"[2]; peptide modifications: H3R2me1 H3K9me3, binder concentration: 10 nM",0.0582 ± 0.011
same,peptide microarray binding signal,"[2]; peptide modifications: H3R2me1 H3K9me3, binder concentration: 100 nM",0.106 ± 0.024
same,peptide microarray binding signal,[3]; [15],0.088 ± 0.024
same,peptide microarray binding signal,[3]; [16],0.0951 ± 0.017
same,peptide microarray binding signal,[4]; [15],0.544 ± 0.12
same,peptide microarray binding signal,[4]; [16],0.357 ± 0.091
B7,peptide microarray binding signal,"[1]; peptide modifications: H3R2me2a H3K4me2, binder concentration: 50 nM",0.00837 ± 0.00013
same,peptide microarray binding signal,"[1]; peptide modifications: H3R2me2a H3K4me2, binder concentration: 500 nM",0.0168 ± 0.00084
same,peptide microarray binding signal,"[2]; peptide modifications: H3R2me2a H3K4me2, binder concentration: 10 nM",0.0141 ± 0.00071
same,peptide microarray binding signal,"[2]; peptide modifications: H3R2me2a H3K4me2, binder concentration: 100 nM",0.0206 ± 0.0044
same,peptide microarray binding signal,[3]; [17],0.0754 ± 0.017
same,peptide microarray binding signal,[3]; [18],0.0898 ± 0.0086
same,peptide microarray binding signal,[4]; [17],0.00464 ± 0.0004
same,peptide microarray binding signal,[4]; [18],0.00386 ± 0.00011
B8,peptide microarray binding signal,"[1]; peptide modifications: H3R2me2a H3K9me2, binder concentration: 50 nM",0.169 ± 0.018
same,peptide microarray binding signal,"[1]; peptide modifications: H3R2me2a H3K9me2, binder concentration: 500 nM",0.197 ± 0.0079
same,peptide microarray binding signal,"[2]; peptide modifications: H3R2me2a H3K9me2, binder concentration: 10 nM",0.06 ± 0.00075
same,peptide microarray binding signal,"[2]; peptide modifications: H3R2me2a H3K9me2, binder concentration: 100 nM",0.0848 ± 0.012
same,peptide microarray binding signal,[3]; [19],0.0133 ± 0.0025
same,peptide microarray binding signal,[3]; [20],0.0229 ± 0.0084
same,peptide microarray binding signal,[4]; [19],0.0303 ± 0.0053
same,peptide microarray binding signal,[4]; [20],0.0191 ± 0.0015
B9,peptide microarray binding signal,"[1]; peptide modifications: H3R2me2s H3K4ac, binder concentration: 50 nM",0.0137 ± 0.00038
same,peptide microarray binding signal,"[1]; peptide modifications: H3R2me2s H3K4ac, binder concentration: 500 nM",0.046 ± 0.0095
same,peptide microarray binding signal,"[2]; peptide modifications: H3R2me2s H3K4ac, binder concentration: 10 nM",0.0299 ± 0.0078
same,peptide microarray binding signal,"[2]; peptide modifications: H3R2me2s H3K4ac, binder concentration: 100 nM",0.0957 ± 0.0077
same,peptide microarray binding signal,[3]; [21],0.00993 ± 0.0029
same,peptide microarray binding signal,[3]; [22],0.00651 ± 0.00097
same,peptide microarray binding signal,[4]; [21],0.0137 ± 0.0005
same,peptide microarray binding signal,[4]; [22],0.00617 ± 0.00064
B10,peptide microarray binding signal,"[1]; peptide modifications: H3R2me2s H3K4me1, binder concentration: 50 nM",0.00815 ± 0.00038
same,peptide microarray binding signal,"[1]; peptide modifications: H3R2me2s H3K4me1, binder concentration: 500 nM",0.0162 ± 0.0009
same,peptide microarray binding signal,"[2]; peptide modifications: H3R2me2s H3K4me1, binder concentration: 10 nM",0.00573 ± 0.00037
same,peptide microarray binding signal,"[2]; peptide modifications: H3R2me2s H3K4me1, binder concentration: 100 nM",0.0481 ± 0.011
same,peptide microarray binding signal,[3]; [23],0.0368 ± 0.009
same,peptide microarray binding signal,[3]; [24],0.0228 ± 0.00057
same,peptide microarray binding signal,[4]; [23],0.00405 ± 0.0004
same,peptide microarray binding signal,[4]; [24],0.00329 ± 0.00019
